Only some compounds are listed: those with a hit (about 4% of all), similar ones and a draw of the others.
ADAM17 inh: ADAM17 inhibition, QFRET primary screen; P78536; recombinant ADAM17, EDANS/DABCYL FRET peptide cleavage; inhibition, % at 6.95 µM; 370,000 compounds, 0.83% hits; AID 720648;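 active = inhibition above the mean of compounds lying between control limits plus 3 SD, set per campaign, cut at about 8.5% in these data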;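 note: 0% = DMSO-only wells as the low control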
aDG glyco act: alpha-DG glycosylation activation; Pro5-aDG cells, alpha-DG glycosylation AlphaScreen (IIH6); 0% Pro5, 100% B10-LARGE cell signal; activation, % at 10 µM; 360,000 compounds, 0.22% hits; AID 624168;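 active = activation of at least 8% versus controls, or a plate z-score of at least 8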;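 note: Pro5 are CHO cells carrying HIG-tagged alpha-DG that lacks glycosylation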
ADAM10 inh: inhibitors of human ADAM10; inhibition, % at 7 µM; O14672; 370,000 compounds, 0.62% hits; recombinant ADAM10, EDANS/DABCYL FRET peptide cleavage, 3 h;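 active = inhibition above a per-campaign cutoff equal to the mean of compounds falling between control-based bounds plus 3 SD, cut at about 20% in these data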;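 note: 0% = DMSO wells while the 100% control is not disclosed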
FAS TE block: blocks the thioesterase domain of human fatty acid synthase | recombinant FAS-TE, OMFH fluorogenic substrate, fluorescence endpoint | inhibition, % at 15 µM | 360,000 compounds, 0.67% hits;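 active = compounds whose normalised, plate-corrected inhibition of enzyme fluorescence in the single-dose primary screen is 50% or more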;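 note: 0% = DMSO with enzyme and 100% = substrate without enzyme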
NR3A LBD binder: modulates the human NR3A ligand-binding domain | 340,000 compounds, 2.5% hits | AID 1259313 | Tm shift relative to glycine control, % at 25 µM | NR3A LBD differential scanning fluorimetry, Tm shift; 0% = protein alone, 100% = glycine-bound protein;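 active = melting temperature shift of at least 10% of the positive control shift, at one fixed dose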
Starred values were filed as active, the others as inactive; i = inactive; x = no result given.

SMILES | ADAM17 inh | aDG glyco act | ADAM10 inh | FAS TE block | NR3A LBD binder
O=C(N/N=C/c1ccc(C(F)(F)F)cc1)c1ccc(O)cc1 | 1 | 1 | -5 | -2 | 12*
O=C(COC(=O)c1cccc(F)c1)NC1CC1 | -3 | 0 | -2 | -7 | -3
COc1ccccc1CNC(=O)C(NC(=O)C1CCCCC1)C(C)C (configuration not stated) | -5 | 0 | -10 | -3 | -2
O=C(C1CCN(c2nnc(N3CCCC3=O)s2)CC1)N1CCN(c2cccc(C(F)(F)F)c2)CC1 | -5 | 0 | 1 | -6 | 17*
Cc1ccc(-c2nn(-c3ccccc3)cc2/C=N/O)cc1 | -1 | 0 | 16 | 0 | -9
COc1ccccc1N1C(=O)CSC1=S | 0 | 0 | 8 | -7 | -2
O=C(Cc1ccc([N+](=O)[O-])cc1)N/N=C/c1cccnc1 | -2 | 0 | -3 | 2 | 1
COc1cc(NC(=O)C2CCCN(S(=O)(=O)c3ccccc3)C2)cc(OC)c1 (configuration not stated) | 3 | x | -1 | x | x
O=C(O)c1ccccc1C(=O)Nc1ccc(Nc2ccc([N+](=O)[O-])cc2[N+](=O)[O-])cc1 | 2 | 0 | 14 | 3 | 10*
COC(=O)[C@]12C[C@H](CC(=O)NCC3CCCCC3)C(=O)N(CCc3ccc(OC)c(OC)c3)C1=C[C@H](C1CCCC1)O[C@@H]2C | 7 | x | 13 | x | x
Cc1cc(C)n2nc(C(=O)NCc3ccccc3)nc2n1 | 0 | 0 | -3 | -7 | 24*
COc1cccc(-c2nc(CS(=O)(=O)CC(=O)N3CCc4ccccc43)c(C)o2)c1 | 2 | 0 | 1 | 11 | -1
NC(c1ccccc1)c1csc(NC(=O)Nc2cccc(Cl)c2)n1 (configuration not stated) | 0 | 2 | -7 | -7 | x
CCOC(=O)c1c(CN2CCOCC2)n(C)c2cc(Br)c(O)c(CN(C)C)c12 | 1 | 0 | 8 | -7 | 0
CCOC(=O)c1c(-c2ccc(C)o2)csc1NC(=O)CN1CCOCC1 | 2 | 0 | 3 | 10 | -1
O=C(CN1C(=O)S/C(=C\C=C\c2ccccc2)C1=O)Nc1cccc(O)c1 | 7 | 0 | 14 | 12 | 27*
Cc1cccc(NC(=O)c2ccc(NC(=O)c3ccccc3Br)cc2)c1 | 2 | 0 | 14 | 8 | 27*
Nc1ccc(C(=O)N2N=C(c3ccc(F)cc3)CC2(O)C(F)(F)F)cc1 (configuration not stated) | -2 | 0 | -11 | 0 | 0
Cc1nc(Nc2ccc(Cl)c(Cl)c2)sc1C(=O)Nc1ccccc1 | 4 | 7 | -1 | 33 | 32*
O=C(Nc1ccncc1)c1cc(S(=O)(=O)N2CCN(c3ccccc3)CC2)ccc1Cl | 2 | 0 | 4 | 9 | -3
O=[N+]([O-])c1cccc(N/N=C/c2cccc3ccccc23)c1 | 3 | 0 | 1 | 41 | 25*
Cc1ccc(NC(=O)c2ccc(NC(=O)c3ccccc3)cc2)cc1C | -2 | 3 | -16 | 4 | 17*
C/C(Cc1ccccc1)=N\NC(=O)CNC(=O)c1ccc(Br)cc1 | -5 | 0 | -11 | -5 | 0
O=c1c(-c2c(O)cc(O)c3c(=O)cc(-c4ccc(O)cc4)oc23)c(-c2ccc(O)cc2)oc2cc(O)cc(O)c12 | 2 | 0 | -8 | 12 | 27*
Cc1nn2c(N3CCN(C)CC3)cc(C(C)(C)C)nc2c1-c1ccccc1 | -10 | 0 | -29 | 26 | -1
SMILES | ADAM17 inh | aDG glyco act | ADAM10 inh | FAS TE block | NR3A LBD binder
COc1ccc(Cn2c(SCc3ccc(C)cc3)nc3cc(OC)c(OC)cc3c2=N)cc1Cl | 2 | -1 | -4 | 31 | 2
O=C(Nc1ccc(C2SCCS2)cc1)c1ccccc1 | -1 | 0 | -13 | 2 | 15*
Cc1ccc(C(=O)Nc2cccc(C(=O)N/N=C/c3ccc(O)cc3)c2)cc1 | 0 | 1 | 0 | -2 | 11*
O=C(N/N=C/c1cc2c(cc1Br)OCO2)c1c[nH]c2ccccc12 | 1 | 0 | -1 | 19 | 15*
Cc1ccc(O)c(C2=Nc3ccccc3N=C(c3cccs3)C2)c1 | -3 | 0 | -15 | 27 | -4
O=C(Nc1ccc(F)cc1)Oc1ccc[nH]c1=O | -2 | 0 | -4 | 0 | 12*
Cc1nnc(N/N=C/c2cc(C)n(-c3ccc(F)cc3)c2C)n1N | -4 | 1 | -11 | -9 | 12*
Cc1ccc(Nc2nc(-c3ccc(S(=O)(=O)N4CCOCC4)cc3)cs2)cc1Cl | -14 | 0 | -36 | 30 | 26*
COc1cc(/C=N/NC(=O)c2cccs2)ccc1OCc1ccccc1 | -5 | 1 | -4 | 8 | 19*
O=C(Cn1nnc(-c2ccccc2)n1)N/N=C/c1cc([N+](=O)[O-])c(Cl)cc1Cl | -2 | 0 | -5 | 17 | 16*
Cc1ccc(NC(=O)c2ccc(S(=O)(=O)N3CCCC3)cc2)cc1 | -1 | 0 | 0 | 5 | 16*
O=C(CSCc1ccc(F)cc1)Nc1ccc(N2CCOCC2)cc1N1CCOCC1 | -9 | 0 | -5 | 0 | 0
COc1ccccc1Cn1c(C)nc2ccccc21 | -4 | 0 | -2 | -5 | 2
Cc1nc(NC(=O)/C=C/c2ccccc2)sc1C(=O)Nc1ccc(Cl)cc1 | -2 | 0 | -17 | -3 | 38*
O=C(Nc1cccc(C(=O)N2CCCC2)c1)C1CC1 | -4 | 0 | -1 | -4 | 0
COc1ccccc1-c1nnc2sc(COc3ccc(Cl)cc3Cl)nn12 | 1 | 2 | 4 | 27 | -17
CC(C)NC(=O)N(C)C[C@H]1Oc2ccc(NC(=O)CCC(F)(F)F)cc2C(=O)N([C@H](C)CO)C[C@@H]1C | 0 | 0 | 0 | -14 | 13*
COc1ccc(C(=O)Nc2cc(C(F)(F)F)ccc2-n2cnc3ccccc32)cc1 | 2 | 0 | 2 | 14 | 14*
Cc1ccc2[nH]c3c(N4CCc5ccccc5C4)ncnc3c2c1 | -24 | 6.7* | -73 | 3 | -8
O=S(=O)(c1ccc(Cl)cc1)N1CCC2(CC1)OCCO2 | 1 | 0 | 0 | -4 | 0
O=C(NC1=NCCS1)c1sc2cc(Cl)cc(Cl)c2c1Cl | 0 | 0 | -1 | 12 | 20*
O=C(c1ccccc1)n1ccc(-c2cnc(-c3ccccc3)s2)n1 | -328 | 0 | i | 36 | -10
O=C(Nc1ccc2snnc2c1)Nc1cccc2ccccc12 | -9 | 1 | -27 | 14 | 38*
COc1cc(/C=N/NC(=O)Cn2nc([N+](=O)[O-])cc2C)cc(Br)c1OCc1ccccc1 | -6 | 2 | -6 | 30 | 9
CCOc1ccc(NC(=O)CC2C(=O)N(C)C(=S)N2CCCc2ccccc2)cc1 (configuration not stated) | 2 | 0 | 6 | 0 | 7
CC(=O)c1ccc(N2CCN(C(=O)CCCn3c(=S)[nH]c4cc5c(cc4c3=O)OCO5)CC2)cc1 | 1 | 0 | 25* | 18 | 6

Compound activity as filed in PubChem.
